Activity calls are given as the source filed them. Unless noted, how the calls were made is not given here.
Key:
[1] = system: Wnt5a (protein binding on small-molecule microarray); assay: Wnt5a binders on small-molecule microarray, primary screen, biophysical, 635/667 nm fluorescence (AID 1142); details: 635 nm fluorescence, higher = more signal;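 further: fluorescence read at 667 nm with signal to noise per printed feature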
[2] = cell viability in Huh7 cells, primary screen, cytotoxicity control for HCV replication inhibitor project, CellTiter-Glo luminescence, basal, 48 h (AID 1143); details: Huh7 HCV replicon, higher = more signal, called active from +8 up or from −8 down;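 further: Huh7 hepatoma cells carrying a hepatitis C replication reporter with no stimulus; test concentration not given here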
[3] = P. aeruginosa biofilm formation inhibitors, primary screen, PAO1 strain, BacTiter-Glo luminescence, LB-PBS (AID 1144); details: 12 h, higher = more signal
[4] = CREB reporter modulators without forskolin, primary screen, cell-based, PC12, CRE-LacZ reporter, unstimulated (AID 1145); details: no forskolin, luminescence, 4.5 h, higher = more signal, called active from +8 up or from −8 down
[5] = CREB reporter modulators under forskolin, primary screen, cell-based, PC12, CRE-LacZ reporter, forskolin-stimulated (AID 1146); details: luminescence, 4.5 h, higher = more signal, called active from +8 up or from −8 down;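 further: PC12 cells with 6xCRE LacZ reporter stimulated by forskolin 10 µM; beta-galactosidase reporter signal reflecting CREB driven transcription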
[6] = target: Streptavidin (Streptomyces avidinii) (UniProt P22629); assay: streptavidin binders on small-molecule microarray, primary screen, artefact control for SMM compound annotation, biophysical, 635/667 nm fluorescence (AID 1147); details: streptavidin binding, higher = more signal;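 further: signal reflects streptavidin binding to arrayed compounds as a control protein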
[7] = small-molecule binders of probe aInhba, primary screen, biochemical, small-molecule microarray, 635/667 nm fluorescence (AID 1148); details: higher = more signal;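 further: score merges 667nm spot fluorescence with signal-to-noise for antibody binding to printed compounds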
Torsin-1A (Homo sapiens) [8] = target: Torsin-1A (Homo sapiens) (UniProt O14656); assay: torsin A binders from cell lysate, primary screen, small-molecule microarray, wild-type, 635/667 nm (AID 1149); details: COS7 hTOR1A-WT lysate, 635 nm fluorescence, higher = more signal
Torsin-1A (Homo sapiens) [9] = target: Torsin-1A (Homo sapiens) (UniProt O14656); assay: small-molecule binders of mutant TOR1A in lysate, primary screen, cell lysate, small-molecule microarray, COS7 lysate, 635/667 nm fluorescence (AID 1150); details: COS7 hTOR1A mutant lysate, 635 nm fluorescence, higher = more signal;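 further: score pools 667 nm emission and signal to noise measuring lysate protein binding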
[10] = system: Sonic hedgehog protein (Shh); assay: small-molecule binders of Shh protein, primary screen, biochemical, small-molecule microarray, 635/667 nm fluorescence (AID 1151); details: small-molecule microarray binding, 635 nm fluorescence; higher = more signal;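 further: Shh protein binding to compounds spotted on small-molecule microarray slides; score combines spot fluorescence intensity with signal-to-noise across triplicate slides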
[11] = E. coli DRC41 culture turbidity changes, primary screen, E. coli filamentation inducer project, strain DRC41, OD650, 48 h (AID 1152);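 further: E. coli MC1000 strain DRC41 lacking acrAB efflux pump and sulA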; details: E. coli DRC41 (acrAB sulA), higher = more signal, called active from +8 up or from −8 down
[12] = small-molecule binders of probe aLefty1, primary screen, biochemical, small-molecule microarray, 635/667 nm fluorescence (AID 1153); details: higher = more signal;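 further: score merges spot fluorescence with signal-to-noise ratio from the scanned slide images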
[13] = PSAC antagonists in infected red cells, primary screen, cell-based, P. falciparum Indochina, OD700, 1 h (AID 1154); details: P. falciparum Indochina infected RBC osmotic lysis, higher = more signal, called active from +8 up or from −8 down
[14] = PSAC antagonists in infected red cells, primary screen, cell-based, P. falciparum Indochina, OD700, 2 h (AID 1155);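 further: lysis reports solute entry through the parasite surface anion channel PSAC; channel blockers reduce lysis of infected cells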; details: P. falciparum Indochina infected erythrocytes, osmotic lysis OD700; higher = more signal, called active from +8 up or from −8 down
[15] = osmotic lysis modulators in infected erythrocytes, primary screen, PSAC antagonist project, cell-based, P. falciparum Indochina, OD700, 3 h (AID 1156); details: higher = more signal, called active from +8 up or from −8 down
[16] = PSAC antagonists in infected red cells, primary screen, cell-based, P. falciparum Indochina, OD700, 18 h (AID 1157); details: P. falciparum Indochina infected erythrocytes, osmotic lysis OD700, 18 h; higher = more signal, called active from +8 up or from −8 down
[17] = modulators of S6 phosphorylation in cells, primary screen, cell-based, A549, cytoblot, luminescence, serum-stimulated (AID 1158); details: A549 phospho-S6 cytoblot, 5 h, higher = more signal;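 further: serum-stimulated A549 lung adenocarcinoma cells; signal is phosphorylated S6 detected by cytoblot immunostaining with HRP secondary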
[18] = target: NADPH oxidase 2 (Homo sapiens) (UniProt P04839); assay: NOX2-dependent H2O2 signal modulators, primary screen, NOX inhibitor project, cell-based, HEK293-NOX2, PMA-stimulated, Amplex Red fluorescence (AID 1159); details: 45 min, higher = more signal, called active from +8 up or from −8 down; further: test concentration not given here
[19] = target: NADPH oxidase 4 (Homo sapiens) (UniProt Q9NPH5); assay: NOX4-dependent H2O2 signal modulators, primary screen, NOX inhibitor project, cell-based, HEK293-NOX4, tetracycline-induced, Amplex Red fluorescence (AID 1160); details: 45 min, higher = more signal, called active from +8 up or from −8 down
[20] = target: NADPH oxidase 5 (Homo sapiens) (UniProt Q96PH1); assay: NOX5-dependent H2O2 signal modulators, primary screen, NOX inhibitor project, cell-based, HEK293-NOX5, Amplex Red fluorescence (AID 1161); details: HEK293-NOX5, ionomycin, 45 min, higher = more signal
Sequence of NADPH oxidase 5 (Homo sapiens) (Q96PH1 whole entry, looked up): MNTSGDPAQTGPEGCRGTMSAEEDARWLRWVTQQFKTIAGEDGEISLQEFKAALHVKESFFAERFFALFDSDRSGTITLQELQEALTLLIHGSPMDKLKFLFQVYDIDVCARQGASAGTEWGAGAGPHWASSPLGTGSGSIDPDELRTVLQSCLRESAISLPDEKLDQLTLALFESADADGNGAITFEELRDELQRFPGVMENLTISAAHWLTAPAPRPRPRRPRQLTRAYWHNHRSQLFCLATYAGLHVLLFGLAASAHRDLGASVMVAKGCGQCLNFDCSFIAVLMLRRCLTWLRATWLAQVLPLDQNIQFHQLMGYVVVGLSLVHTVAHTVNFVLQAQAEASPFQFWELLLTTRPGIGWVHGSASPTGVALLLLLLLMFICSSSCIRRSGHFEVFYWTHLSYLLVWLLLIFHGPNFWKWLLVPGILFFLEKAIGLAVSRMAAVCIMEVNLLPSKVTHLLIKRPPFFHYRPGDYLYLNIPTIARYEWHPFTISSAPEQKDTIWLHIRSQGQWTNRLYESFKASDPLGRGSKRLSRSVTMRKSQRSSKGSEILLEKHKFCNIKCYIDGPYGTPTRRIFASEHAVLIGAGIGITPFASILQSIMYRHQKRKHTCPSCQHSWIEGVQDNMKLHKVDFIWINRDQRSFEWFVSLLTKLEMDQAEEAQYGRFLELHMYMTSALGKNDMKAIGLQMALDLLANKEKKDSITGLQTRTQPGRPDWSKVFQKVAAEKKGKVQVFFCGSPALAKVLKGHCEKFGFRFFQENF

Sequence of Torsin-1A (Homo sapiens) (O14656 whole entry, looked up): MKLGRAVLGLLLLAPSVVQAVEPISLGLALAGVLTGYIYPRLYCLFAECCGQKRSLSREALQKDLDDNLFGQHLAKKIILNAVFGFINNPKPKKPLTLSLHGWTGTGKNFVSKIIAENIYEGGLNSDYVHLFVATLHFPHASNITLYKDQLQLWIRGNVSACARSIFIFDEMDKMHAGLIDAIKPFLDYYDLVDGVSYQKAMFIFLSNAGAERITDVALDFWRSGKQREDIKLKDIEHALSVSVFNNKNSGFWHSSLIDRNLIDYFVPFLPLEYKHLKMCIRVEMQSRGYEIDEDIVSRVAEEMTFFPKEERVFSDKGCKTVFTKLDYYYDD
Sequence of NADPH oxidase 2 (Homo sapiens) (P04839 whole entry, looked up): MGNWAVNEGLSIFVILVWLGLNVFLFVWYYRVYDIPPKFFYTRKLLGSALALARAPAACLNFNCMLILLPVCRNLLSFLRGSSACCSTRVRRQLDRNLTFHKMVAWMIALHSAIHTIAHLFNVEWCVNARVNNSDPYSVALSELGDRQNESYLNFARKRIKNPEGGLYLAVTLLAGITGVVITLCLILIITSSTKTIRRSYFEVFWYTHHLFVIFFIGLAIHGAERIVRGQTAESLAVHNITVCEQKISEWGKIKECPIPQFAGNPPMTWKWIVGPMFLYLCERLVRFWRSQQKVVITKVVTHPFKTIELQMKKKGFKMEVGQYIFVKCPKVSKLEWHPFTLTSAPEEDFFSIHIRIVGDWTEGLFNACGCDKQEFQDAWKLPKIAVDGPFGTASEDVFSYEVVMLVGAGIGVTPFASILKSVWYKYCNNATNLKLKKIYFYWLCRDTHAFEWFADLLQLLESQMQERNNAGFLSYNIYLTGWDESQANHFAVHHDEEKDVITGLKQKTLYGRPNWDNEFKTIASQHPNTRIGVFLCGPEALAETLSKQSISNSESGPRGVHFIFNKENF
Sequence of NADPH oxidase 4 (Homo sapiens) (Q9NPH5 whole entry, looked up): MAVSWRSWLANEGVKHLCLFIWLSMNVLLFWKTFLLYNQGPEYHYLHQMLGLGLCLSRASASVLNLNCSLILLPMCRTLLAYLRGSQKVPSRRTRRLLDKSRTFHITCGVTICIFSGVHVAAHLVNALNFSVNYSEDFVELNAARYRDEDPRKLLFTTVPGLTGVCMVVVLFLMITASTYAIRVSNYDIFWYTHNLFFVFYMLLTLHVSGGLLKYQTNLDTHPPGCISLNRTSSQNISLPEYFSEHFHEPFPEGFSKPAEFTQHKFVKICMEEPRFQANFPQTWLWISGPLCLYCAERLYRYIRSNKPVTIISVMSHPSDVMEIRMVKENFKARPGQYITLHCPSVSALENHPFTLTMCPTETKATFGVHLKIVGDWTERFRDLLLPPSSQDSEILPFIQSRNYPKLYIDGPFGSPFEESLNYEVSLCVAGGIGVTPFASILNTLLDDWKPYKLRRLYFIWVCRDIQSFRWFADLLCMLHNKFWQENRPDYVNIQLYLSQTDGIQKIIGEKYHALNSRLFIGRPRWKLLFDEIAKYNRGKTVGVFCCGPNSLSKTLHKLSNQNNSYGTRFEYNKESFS
Sequence of Streptavidin (Streptomyces avidinii) (P22629 whole entry, looked up): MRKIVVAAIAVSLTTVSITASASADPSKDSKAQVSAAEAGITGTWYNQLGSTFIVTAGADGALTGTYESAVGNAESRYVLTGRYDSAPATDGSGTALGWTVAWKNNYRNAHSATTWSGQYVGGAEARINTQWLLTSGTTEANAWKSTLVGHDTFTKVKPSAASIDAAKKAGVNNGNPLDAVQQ

SMILES	composite z-score [1]	z-score [2]	z-score [3]	z-score [4]	z-score [5]	composite z-score [6]	composite z-score [7]	composite z-score (Torsin-1A (Homo sapiens) [8])	composite z-score (Torsin-1A (Homo sapiens) [9])	composite z-score [10]	z-score [11]	composite z-score [12]	z-score [13]	z-score [14]	z-score [15]	z-score [16]	z-score [17]	z-score [18]	z-score [19]	z-score [20]
O=C(Cc1ccccc1)[C@H]1C2C=CCCC(c3ccccc3)=C2CN1Cc1ccccc1 (stereo not given in full)	0.0277	-0.408 (inactive)	-0.886 (inactive)	4.3 (inactive)	-0.0521 (inactive)	-0.144	-0.0494	0.219	-0.412	0.0701	2.46 (inactive)	-0.151	0.567 (inactive)	0.186 (inactive)	0.879 (inactive)	0.06 (inactive)	-0.0984	-0.534 (inactive)	0.773 (inactive)	1.13
COCCOC(=O)N1C(=O)[C@@]2(c3cc(C#CCC(C(=O)OC)C(=O)OC)ccc31)[C@H](c1ccc(OCCO)cc1)N1[C@H](c3ccccc3)[C@H](c3ccccc3)OC(=O)[C@H]1[C@@H]2C(=O)N1CCc2cc(OC)c(OC)cc2C1	0.575	-1.35 (inactive)	-0.119 (inactive)	-0.0607 (inactive)	0.936 (inactive)	0.918	-0.0087	0.843	0.769	1.8	-0.0746 (inactive)	0.269	6.85 (inactive)	2.56 (inactive)	0.324 (inactive)	1.78 (inactive)	-0.215	2.22 (inactive)	1.17 (inactive)	1.29
COc1ccc([Si](C)(C)[C@@H]2[C@@H](CC(=O)N(CCO)Cc3ccccc3)O[C@]3(C(=O)N(Cc4cccc(N5CCCCC5=O)c4)c4ccccc43)[C@H]2C)cc1	0.585	-4.76 (inactive)	-0.952 (inactive)	0.716 (inactive)	0.708 (inactive)	-0.402	0.187	0.961	0.706	2.06	0.152 (inactive)	0.527	4.33 (inactive)	1.85 (inactive)	0.422 (inactive)	1.14 (inactive)	1.19	0.609 (inactive)	1.28 (inactive)	3.58
C=CCC(OC(C)=O)[C@@H]1[C@@H](N(Cc2cccc3ccccc23)C(=O)Cc2ccc(OC)cc2)c2cc(OCCCO)ccc2N1C(=O)c1ccc(-c2ccccc2)cc1 (stereo not given in full)	-0.213	-1.22 (inactive)	1.16 (inactive)	0.106 (inactive)	-0.375 (inactive)	0.107	-0.0762	-0.452	0.0437	0.112	-0.62 (inactive)	0.0429	0.0926 (inactive)	0.299 (inactive)	-0.278 (inactive)	0.263 (inactive)	0.0614	-1.33 (inactive)	-0.257 (inactive)	-1.21
COCCOC(=O)N1C(=O)[C@@]2(c3ccccc31)[C@H](C(=O)NC[C@H](O)c1ccccc1)[C@H]1C(=O)O[C@H](c3ccccc3)[C@H](c3ccccc3)N1[C@@H]2c1ccc(O)cc1	0.852	-1.98 (inactive)	-0.193 (inactive)	0.155 (inactive)	2.34 (inactive)	1.09	0.106	0.877	0.383	1.74	0.503 (inactive)	-0.671	1.89 (inactive)	0.74 (inactive)	-0.0724 (inactive)	0.786 (inactive)	0.315	1.22 (inactive)	0.4 (inactive)	0.855
CC(C)C(CO)N1C(=O)[C@@H]2C3C(=O)OCCC/C=C\[C@H]3OC23C=CCN(Cn2nnc4ccccc42)C(=O)[C@@H]13 (stereo not given in full)	-0.665	-0.252 (inactive)	0.0208 (inactive)	-1.44 (inactive)	-0.0111 (inactive)	-1.23	-0.128	-1.7	-1.07	0.0683	0.302 (inactive)	-0.147	0.897 (inactive)	-0.364 (inactive)	-0.443 (inactive)	0.234 (inactive)	1.36	1.23 (inactive)	0.806 (inactive)	1.51
O=C(NCCN1CCOCC1)[C@@H]1c2ccccc2C(=O)N(Cc2ccccc2Cl)[C@H]1c1ccc(CO)cc1	-0.38	-0.276 (inactive)	0.11 (inactive)	-0.295 (inactive)	-0.6 (inactive)	-0.831	-0.32	-0.826	1.23	-1.07	0.446 (inactive)	0.121	4.63 (inactive)	0.466 (inactive)	0.297 (inactive)	0.306 (inactive)	-0.467	-0.112 (inactive)	0.34 (inactive)	-0.371
CCCC=C(CCC)[C@@H](NC(=O)c1cccs1)c1ccc(C(=O)OC)cc1	0.535	-0.268 (inactive)	-0.473 (inactive)	-0.951 (inactive)	0.158 (inactive)	0.373	0.375	0.657	0.183	-0.83	-1.24 (inactive)	0.911	-1.3 (inactive)	-0.864 (inactive)	-1.72 (inactive)	-1.27 (inactive)	1.28	0.0754 (inactive)	1.74 (inactive)	2.06
COCCCNC(=O)[C@@]1(CCC(=O)OC(C)(C)C)N=C(c2ccc(OCCCO)cc2)O[C@H]1c1ccccc1N=[N+]=[N-]	0.573	-0.61 (inactive)	0.199 (inactive)	0.456 (inactive)	-1.71 (inactive)	2.07	0.545	0.786	1.04	-0.341	1.15 (inactive)	0.286	30.4 (active)	29.3 (active)	2.54 (inactive)	2.43 (inactive)	-0.226	-1.35 (inactive)	0.197 (inactive)	-2.03
